Records with an inconclusive call do not appear. Where a call stands in place of a potency, no number is given. Calls of active or inactive are those of the source. Calls follow the shape of the dose curve; as a rule, active = well fitted inhibition curve with a large enough effect; inconclusive = small, poorly fitted or top-dose-only effect; inactive = flat fitted curve, though single readings scatter.
Potency is read from the fitted curve at half-maximal effect.

Sequence of DNA repair nuclease/redox regulator APEX1 (Homo sapiens) (P27695 whole entry, looked up): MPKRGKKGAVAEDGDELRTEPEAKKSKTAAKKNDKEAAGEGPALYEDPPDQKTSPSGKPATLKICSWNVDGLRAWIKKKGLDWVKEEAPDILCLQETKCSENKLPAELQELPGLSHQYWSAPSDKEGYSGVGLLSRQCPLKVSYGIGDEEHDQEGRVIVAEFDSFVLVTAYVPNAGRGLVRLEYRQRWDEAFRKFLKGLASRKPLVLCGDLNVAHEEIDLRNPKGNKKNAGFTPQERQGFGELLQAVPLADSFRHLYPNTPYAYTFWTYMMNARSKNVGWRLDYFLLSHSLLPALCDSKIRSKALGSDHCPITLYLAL

The test addresses DNA repair nuclease/redox regulator APEX1 (Homo sapiens) (UniProt P27695). Briefly: qHTS Validation Assay for Inhibitors of the Human Apurinic/apyrimidinic Endonuclease 1 (APE1) (AID 1705). As to conditions: purified APE1 endonuclease activity, fluorescence, titration; series mostly up to 57.1 µM. In outline: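 Fluorogenic double-stranded THF abasic-site substrate (5'-TAMRA/3'-BHQ-2), 50 nM final. Enzyme preincubated with compound 15 min at room temperature, then substrate added. Kinetic fluorescence (ex 525/em 598 nm) read three times at 60 s intervals; activity taken as third-minus-first read difference.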
Background: In qHTS, concentration-response curves come from the screen itself.
For the compound `Brc1c(NC2=NCCN2)ccc2nccnc12`, the Potency entry was “inactive”.
Then `C[N+](C)(C)CCOC(=O)CCC(=O)OCC[N+](C)(C)C`, with “inactive”; and `O=C1CC2(CCCC2)CC(=O)N1CCCCN1CCN(c2ncccn2)CC1`, with “inactive”.
On to `CC(=O)[C@]1(O)Cc2c(O)c3c(c(O)c2[C@@H](O[C@H]2C[C@H](N)[C@H](O)[C@H](C)O2)C1)C(=O)c1ccccc1C3=O`, for which the Potency is 14.1 µM (active).
Then `CN(C)C(=O)Oc1cccc([N+](C)(C)C)c1`, with “inactive”; and `NS(=O)(=O)c1cc2c(cc1Cl)NC(C1CC3C=CC1C3)NS2(=O)=O` (stereo unspecified), with “inactive”; and `Cc1nnc(SCC2=C(C(=O)O)N3C(=O)[C@@H](NC(=O)Cn4cnnn4)[C@H]3SC2)s1`, with “inactive”.
Then `C[C@]12CCC(=O)C=C1CC[C@@H]1[C@@H]2C(=O)C[C@@]2(C)[C@H]1CC[C@]2(O)C(=O)CO`, with “inactive”; and `NC(=O)c1ncn([C@@H]2O[C@H](CO)[C@@H](O)[C@H]2O)c1O`, with “inactive”; and `CCc1cccc(N(C)C(N)=Nc2cccc3ccccc23)c1`, with “inactive”.
The entry for `CCCNC(C)C(=O)Nc1ccccc1C` (stereo unspecified) is “inactive”; for `COCCCC/C(=N\OCCN)c1ccc(C(F)(F)F)cc1` it is “inactive”.
As to `Nc1ncn([C@@H]2O[C@H](CO)[C@@H](O)[C@H]2O)c(=O)n1`, the Potency result is “inactive”.
The entry for `C[C@]12C=CC(=O)C=C1CC[C@H]1[C@@H]3C[C@@H](O)[C@](O)(C(=O)CO)[C@@]3(C)C[C@H](O)[C@@]12F` is “inactive”; for `CCC(=O)c1ccc2c(c1)N(CCCN(C)C)c1ccccc1S2` it is “inactive”.
The entry for `NC(N)=N/N=C/c1c(Cl)cccc1Cl` is “inactive”; for `C[C@H](CS)C(=O)N1CCC[C@H]1C(=O)O` it is “inactive”.
Then `CN(C)CC[C@@H](c1ccc(Br)cc1)c1ccccn1`, with “inactive”.
For the compound `C[n+]1cc2c3c(ccc2c2ccc4cc5c(cc4c21)OCO5)OCO3`, the Potency entry is “inactive”.
The entry for `COc1ccc([C@@H]2Sc3ccccc3N(CCN(C)C)C(=O)[C@@H]2OC(C)=O)cc1` is “inactive”.
The entry for `CC(=O)OCC1=C(C(=O)O)N2C(=O)[C@@H](NC(=O)Cc3cccs3)[C@H]2SC1` is “inactive”.
Then `CCOC(=O)C1=C(C)NC(C)=C(C(=O)OC)C1c1cccc(Cl)c1Cl` (stereo unspecified), with “inactive”; and `CN(C)C/C=C(/c1ccc(Br)cc1)c1cccnc1`, with “inactive”.
Turning to `CNCCCN1c2ccccc2CCc2ccccc21`, the Potency result was “inactive”.
`CSc1ccc(C(=O)c2[nH]c(=O)[nH]c2C)cc1`: the Potency result is “inactive”.
Consider `Cc1nc2c([nH]1)c(=O)n(C)c(=O)n2Cc1ccco1`, for which the Potency result was “inactive”.
Then `C(=C\c1ccccc1)/CN1CCN(C(c2ccccc2)c2ccccc2)CC1`, with “inactive”.
Regarding `CN(C)C(=O)Oc1ccc[n+](C)c1`, the Potency result was “inactive”.
Then `CC(C)(C)NCC(O)c1cc(O)cc(O)c1` (stereo unspecified), with “inactive”.
Then `OCCN1CCN(CC/C=C2/c3ccccc3Sc3ccc(C(F)(F)F)cc32)CC1`, with “inactive”.
Then `O=C(CCCN1CCC(O)(c2cccc(C(F)(F)F)c2)CC1)c1ccc(F)cc1`, with “inactive”.

For the origin of these results see PubChem BioAssay (NCATS).
